# Laboratory results reported in PubChem BioAssay.
# “And” between values parts separate entries of the source, which are not always exact repeats. Identical values can stand only once. The source made the active and inactive calls. Unless noted, how the calls were made is not given here.
# What was measured:
# [1] = compound effects on lung adenocarcinoma cell viability – A549, calcein-AM fluorescence, 48 h, basal, profiling panel (AID 1162); details: higher = more signal; further: test concentration not given here
# [2] = compound effects on differentiated 3T3-L1 adipocyte viability – cell-based, 3T3-L1 adipocytes, calcein-AM fluorescence, 48 h, basal, profiling panel (AID 1163); details: 3T3-L1 adipocytes viability, higher = more signal; further: test concentration not given here
# [3] = compound effects on hepatocellular carcinoma cell viability – HepG2, calcein-AM fluorescence, 48 h, basal, profiling panel (AID 1164); details: higher = more signal; further: test concentration not given here
# [4] = compound effects on multiple myeloma cell viability – MM1S, calcein-AM fluorescence, 48 h, basal, profiling panel (AID 1165); details: higher = more signal;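 further: viability of MM1S multiple myeloma cells under basal unstimulated conditions; test concentration not given here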
# [5] = calcein-AM signal in unstimulated myeloma cells – cell-based, calcein-AM fluorescence, 48 h, PK04 Diversity Set, profiling panel (AID 1166); details: RPMI8226 myeloma viability, higher = more signal;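 further: cells grown under basal conditions without added stimulus; test concentration not given here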
# [6] = JC-1 mitochondrial signal, unstimulated HepG2 cells – cell-based, JC-1 fluorescence, 24 h, 100 nL compound, profiling panel (AID 1167); details: HepG2 mitochondrial potential, higher = more signal; further: test concentration not given here
# [7] = JC-1 mitochondrial signal, unstimulated adipocytes – cell-based, JC-1 fluorescence, 3T3-L1 adipocytes, 24 h, 100 nL compound, profiling panel (AID 1168); details: JC-1 mitochondrial fluorescence, higher = more signal, called active from +8 up or from −8 down; further: test concentration not given here
# [8] = JC-1 mitochondrial signal, unstimulated myeloma cells – cell-based, JC-1 fluorescence, RPMI8226, 24 h, 100 nL compound, profiling panel (AID 1169); details: JC-1 mitochondrial potential fluorescence, higher = more signal; further: test concentration not given here
# [9] = JC-1 mitochondrial signal, unstimulated MM1S myeloma – cell-based, JC-1 fluorescence, 24 h, 100 nL compound, profiling panel (AID 1170); details: MM1S mitochondrial potential, higher = more signal; further: test concentration not given here
# [10] = resazurin metabolic signal in A549 cells – cell-based, resazurin fluorescence, 24 h, PK04 Diversity Set, profiling panel (AID 1171); details: A549 viability, higher = more signal, called active from +8 up or from −8 down; further: test concentration not given here
# [11] = resazurin metabolic signal in HepG2 cells – cell-based, resazurin fluorescence, 24 h, PK04 Diversity Set, profiling panel (AID 1172); details: HepG2 viability, higher = more signal; further: test concentration not given here
# [12] = budding yeast growth changes without added modifier – OD600, strain BY4716, 24 h, basal condition, primary screen (AID 1173); details: S. cerevisiae BY4716 growth, OD600, 24 h; higher = more signal, called active from +8 up or from −8 down
# [13] = viability profiling in MM1S myeloma cells – cell-based, resazurin fluorescence, basal, 24 h, PK04 Diversity Set, profiling panel (AID 1174); details: higher = more signal, called active from +8 up or from −8 down; further: test concentration not given here
# [14] = biological target: Dihydroorotate dehydrogenase (quinone), mitochondrial (Plasmodium falciparum (isolate 3D7)) (UniProt Q08210); experiment: inhibition of P. falciparum DHODH – biochemical, C-terminal His tag, absorbance 600 nm, primary screen (AID 1175); details: PfDHODH enzyme, DCIP absorbance 600 nm; higher = more signal, called active from +8 up or from −8 down;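 further: recombinant parasite enzyme with a five histidine tag at its C terminus; test concentration not given here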
# Chain of Dihydroorotate dehydrogenase (quinone), mitochondrial (Plasmodium falciparum (isolate 3D7)) (Q08210 whole entry, looked up): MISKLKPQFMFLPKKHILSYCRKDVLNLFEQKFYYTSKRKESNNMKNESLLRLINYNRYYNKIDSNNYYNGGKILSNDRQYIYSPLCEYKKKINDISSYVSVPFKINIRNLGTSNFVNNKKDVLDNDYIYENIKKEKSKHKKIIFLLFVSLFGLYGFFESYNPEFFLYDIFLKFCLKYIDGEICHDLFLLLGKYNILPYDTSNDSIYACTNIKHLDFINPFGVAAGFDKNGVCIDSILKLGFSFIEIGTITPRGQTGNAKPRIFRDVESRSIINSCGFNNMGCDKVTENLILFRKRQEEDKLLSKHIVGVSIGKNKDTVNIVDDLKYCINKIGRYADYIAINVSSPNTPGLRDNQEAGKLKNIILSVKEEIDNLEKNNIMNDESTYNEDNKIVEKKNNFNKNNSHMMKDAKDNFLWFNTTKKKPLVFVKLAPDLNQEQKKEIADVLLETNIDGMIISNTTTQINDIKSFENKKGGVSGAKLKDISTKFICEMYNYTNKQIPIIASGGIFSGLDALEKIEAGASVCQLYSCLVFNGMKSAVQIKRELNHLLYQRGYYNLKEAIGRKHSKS
# [15] = inhibition of PAO1 biofilm formation – strain PAO1, LB-PBS medium, absorbance 600 nm, primary screen (AID 1176); further: test concentration not given here; details: P. aeruginosa PAO1 growth/biofilm, A600, 12 h; higher = more signal
# [16] = growth modulation of vineyard yeast isolate – strain RM11-1a, OD600, basal, 24 h, primary screen (AID 1177);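 further: cultures grown under basal conditions with no added stressor; test concentration not given here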; details: S. cerevisiae RM11-1a growth, OD600, 24 h; higher = more signal, called active from +8 up or from −8 down
# [17] = growth of efflux-deficient E. coli DRC39 – strain DRC39, OD650, 24 h, E. coli filamentation inducers, primary screen (AID 1178);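 further: growth measured as culture turbidity by optical density at 650 nm; test concentration not given here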; details: E. coli DRC39 acrAB, higher = more signal, called active from +8 up or from −8 down
# [18] = growth of efflux-deficient E. coli DRC39 – strain DRC39, OD650, 48 h, E. coli filamentation inducers, primary screen (AID 1179);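 further: screen aims at cell division blockers that make cells filament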; details: E. coli DRC39 delta-acrAB growth, higher = more signal, called active from +8 up or from −8 down
# [19] = viability profiling in RPMI8226 myeloma cells – cell-based, resazurin fluorescence, basal, 24 h, PK04 Diversity Set, profiling panel (AID 1180); details: higher = more signal;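 further: RPMI8826 multiple myeloma cell line at 5000 cells per well; test concentration not given here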
# [20] = biological target: E3 ubiquitin-protein ligase XIAP (Homo sapiens) (UniProt P98170); experiment: small molecules binding XIAP protein – biophysical, small-molecule microarray, fluorescence 635 nm, primary screen (AID 1181); details: higher = more signal;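 further: score merges 667 nm emission and signal to noise over triplicate slides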
# Chain of E3 ubiquitin-protein ligase XIAP (Homo sapiens) (P98170 whole entry, looked up): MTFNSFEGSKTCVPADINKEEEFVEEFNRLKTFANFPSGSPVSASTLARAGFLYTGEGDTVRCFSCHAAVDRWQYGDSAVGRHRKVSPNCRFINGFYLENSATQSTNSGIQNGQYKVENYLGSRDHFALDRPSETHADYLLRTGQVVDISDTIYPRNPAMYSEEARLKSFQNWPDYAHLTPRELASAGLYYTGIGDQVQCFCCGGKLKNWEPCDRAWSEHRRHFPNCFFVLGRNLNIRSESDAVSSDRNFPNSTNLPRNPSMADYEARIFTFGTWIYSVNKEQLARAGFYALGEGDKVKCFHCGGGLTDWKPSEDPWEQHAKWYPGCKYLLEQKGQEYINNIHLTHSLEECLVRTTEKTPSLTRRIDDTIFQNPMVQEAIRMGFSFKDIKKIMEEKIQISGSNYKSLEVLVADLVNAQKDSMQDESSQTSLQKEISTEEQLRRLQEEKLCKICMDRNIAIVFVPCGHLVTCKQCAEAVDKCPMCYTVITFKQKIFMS
smiles,measurement,setting,value
Cc1ccc(S(=O)(=O)N[C@@H]2COC(=O)CC=C[C@@H](C)[C@@H]3C=C[C@H](O)[C@@H](COC(=O)CC=C[C@H]2C)O3)cc1,z-score,[1],0.616 and -0.418
same,z-score,[2],-0.347 and -0.476
same,z-score,[3],0.664 and -1.95
same,z-score,[4],0.0847 and -1.25
same,z-score,[5],0.0913 and -0.776
same,z-score,[6],-0.0139 and 0.344
same,z-score,[7],-0.0698 (inactive) and 0.134 (inactive)
same,z-score,[8],-0.858 and 1.11
same,z-score,[9],1.32 and -1.69
same,z-score,[10],0.0086 (inactive) and 0.658 (inactive)
same,z-score,[11],-0.29 and 0.458
same,z-score,[12],-0.595 (inactive) and 0.228 (inactive)
same,z-score,[13],-0.0856 (inactive) and 0.441 (inactive)
same,composite z-score,[14],0.178 (inactive) and -4.95 (inactive)
same,z-score,[15],-0.212 (inactive) and -0.0781 (inactive)
same,z-score,[16],-0.169 (inactive) and -0.14 (inactive)
same,z-score,[17],0.245 (inactive) and -1.15 (inactive)
same,z-score,[18],0.0957 (inactive) and -0.599 (inactive)
same,z-score,[19],-0.541 and 0.341
same,composite z-score,[20],-0.138 and -0.124
O=C1NC(=O)C2C1C=CC(C(O)c1ccc([N+](=O)[O-])cc1)N2Nc1ccc(Cl)cc1Cl (stereo not given),z-score,[1],0.953 and 1.59
same,z-score,[2],0.0938 and 0.263
same,z-score,[3],0.949 and 1.79
same,z-score,[4],-0.251 and 0.596
same,z-score,[5],-0.194 and 0.932
same,z-score,[6],-0.115 and -0.654
same,z-score,[7],-0.833 (inactive) and -0.57 (inactive)
same,z-score,[8],-0.314 and -0.905
same,z-score,[9],0.319 and 2.28
same,z-score,[10],0.303 (inactive) and 0.766 (inactive)
same,z-score,[11],-1.01 and 0.266
same,z-score,[12],-8.52 (active) and -8.8 (active)
same,z-score,[13],0.52 (inactive) and -0.103 (inactive)
same,composite z-score,[14],-0.87 (inactive) and -1.11 (inactive)
same,z-score,[15],2.4 (inactive) and 2.49 (inactive)
same,z-score,[16],-0.728 (inactive) and -1.12 (inactive)
same,z-score,[17],-0.0259 (inactive) and 0.6 (inactive)
same,z-score,[18],-0.568 (inactive) and 0.615 (inactive)
same,z-score,[19],0.425 and 0.122
same,composite z-score,[20],-0.0102 and 0.0975
C=CCN(C(=O)C(c1cccs1)N(C(=O)/C=C\C(=O)O)c1ccc(CCO)cc1)c1ccc(OC)cc1 (stereo not given),z-score,[1],-0.256 and 1.54
same,z-score,[2],0.015 and -0.199
same,z-score,[3],1.35 and 0.76
same,z-score,[4],1 and -0.0823
same,z-score,[5],1.2 and -0.0106
same,z-score,[6],0.417 and 0.583
same,z-score,[7],0.249 (inactive) and 1.26 (inactive)
same,z-score,[8],0.201 and 0.0752
same,z-score,[9],-1.07 and 1.18
same,z-score,[10],0.307 (inactive) and 0.0568 (inactive)
same,z-score,[11],0.495 and -0.158
same,z-score,[12],-1.66 (inactive) and -1.5 (inactive)
same,z-score,[13],0.777 (inactive) and 0.249 (inactive)
same,composite z-score,[14],-1.09 (inactive) and -4.45 (inactive)
same,z-score,[15],0.413 (inactive) and -0.497 (inactive)
same,z-score,[16],-0.405 (inactive) and 0.127 (inactive)
same,z-score,[17],1 (inactive) and 0.244 (inactive)
same,z-score,[18],0.78 (inactive) and 0.864 (inactive)
same,z-score,[19],0.32 and 0.335
same,composite z-score,[20],0.184 and 0.284
C[C@@H]1CC[C@H]2C(=O)O[C@H](CN=[N+]=[N-])CN2[C@H]1c1ccc(Br)cc1,z-score,[1],-2.47 and 0.677
same,z-score,[2],-0.805 and -0.0793
same,z-score,[3],-2.75 and -0.113
same,z-score,[4],-3.4 and -0.0115
same,z-score,[5],-3.07 and 0.163
same,z-score,[6],-2.47 and 0.365
same,z-score,[7],-0.136 (inactive) and 0.265 (inactive)
same,z-score,[8],-0.867 and 0.0245
same,z-score,[9],-1.02 and 0.242
same,z-score,[10],-0.854 (inactive) and 0.459 (inactive)
same,z-score,[11],-0.528 and 0.231
same,z-score,[12],-3.44 (inactive) and -4.5 (inactive)
same,z-score,[13],-0.586 (inactive) and 0.637 (inactive)
same,composite z-score,[14],0.41 (inactive) and 0.841 (inactive)
same,z-score,[15],1.39 (inactive) and -0.0204 (inactive)
same,z-score,[16],-0.505 (inactive) and 1.67 (inactive)
same,z-score,[17],-0.686 (inactive) and -0.801 (inactive)
same,z-score,[18],-0.633 (inactive) and -1.31 (inactive)
same,z-score,[19],-1.38 and 0.417
same,composite z-score,[20],0.0871 and 0.277
CCOC(=O)C[C@H]1[C@H](OC(=O)c2ccccc2-c2ccccc2)[C@@H](NC(=O)c2ccccc2)c2cc(OCCCO)ccc2N1C(=O)c1ccc2ccccc2n1,z-score,[1],0.916 and -0.393
same,z-score,[2],0.804 and -0.0181
same,z-score,[3],0.694 and 1.01
same,z-score,[4],0.175 and -1.55
same,z-score,[5],-0.749 and -0.483
same,z-score,[6],0.733 and 1.5
same,z-score,[7],0.408 (inactive) and 0.209 (inactive)
same,z-score,[8],-1.08 and 0.127
same,z-score,[9],-0.627 and 0.14
same,z-score,[10],0.65 (inactive) and 0.579 (inactive)
same,z-score,[11],0.578 and -0.48
same,z-score,[12],-0.602 (inactive) and 1.01 (inactive)
same,z-score,[13],0.602 (inactive) and -0.924 (inactive)
same,composite z-score,[14],0.139 (inactive) and -0.264 (inactive)
same,z-score,[15],-0.152 (inactive) and 0.432 (inactive)
same,z-score,[16],-0.26 (inactive) and -0.698 (inactive)
same,z-score,[17],1.39 (inactive) and -0.851 (inactive)
same,z-score,[18],0.845 (inactive) and -0.687 (inactive)
same,z-score,[19],-0.236 and -0.847
same,composite z-score,[20],-0.227 and 0.0451
